Source: PubChem BioAssay
Giardia kill – Small Molecules that selectively kill Giardia lamblia: qHTS; Giardia lamblia trophozoite viability; hit rate 0.15% among 340,000; activity change, % at 7.66 µM, hits read low; in the data active means activity change below about -80%; inconclusive means between about -30% and that limit;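 further: parasites exposed to compound for two days anaerobically before the ATP read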
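Luminescence from cellular ATP indicates surviving trophozoites (100 cells/well) following 48 hrs anaerobic compound treatment at 37 deg C; signal develops 15-30 min at room temperature.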
ERG Ets-DNA blk – qHTS for Small Molecule Inhibitors of the ERG Ets/DNA interaction | Potency, µM (doses to about 76.9 µM), usual class: inhibitors | hit rate 0.028% among 370,000 | AID 624246, 2012 | fluorescence polarization, His-ERG Ets domain / labelled DNA | Transcriptional regulator ERG (Homo sapiens), P11308; active means well fitted inhibition curve with a large enough effect in the polarisation, with a control signal flat; inconclusive means small, poorly fitted or top-dose-only effect, or effect the other way, or a change in a side signal; inactive means no such curve, though single readings can be large or run the other way; the % refers to the polarisation;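 further: polarization taken with two DNA probes labelled with fluorescein and Texas red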
Target sequence (P11308 whole entry, looked up, the tested form may be a part): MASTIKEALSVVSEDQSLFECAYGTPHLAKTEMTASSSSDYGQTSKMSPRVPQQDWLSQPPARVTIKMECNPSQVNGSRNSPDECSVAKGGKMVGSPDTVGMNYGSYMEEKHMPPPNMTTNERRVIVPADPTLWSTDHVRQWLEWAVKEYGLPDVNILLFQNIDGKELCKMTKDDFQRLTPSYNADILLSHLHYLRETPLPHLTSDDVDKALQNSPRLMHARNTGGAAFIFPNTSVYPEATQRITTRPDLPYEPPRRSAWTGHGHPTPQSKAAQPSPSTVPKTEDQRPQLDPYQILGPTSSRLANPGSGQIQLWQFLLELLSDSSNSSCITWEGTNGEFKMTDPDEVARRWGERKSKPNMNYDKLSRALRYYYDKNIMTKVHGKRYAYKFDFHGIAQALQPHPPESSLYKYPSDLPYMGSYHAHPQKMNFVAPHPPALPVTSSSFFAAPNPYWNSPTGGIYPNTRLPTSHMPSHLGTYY
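His-tagged ERG Ets domain (1 uM in the protein solution; 300mM KCl, 50mM Tris-HCl, 1mM EDTA, 1mM DTT, pH 7.5) received compound, then a probe mix of 5 nM fluorescein-DNA and 100nM Texas-615-DNA. Fluorescence polarization was read for both dyes.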
a7 integrin act – qHTS for Activators of Integrin-Mediated Alleviation for Muscular Dystrophy. alpha7betagal myoblasts, beta-gal FDG fluorescence, 48 h. Potency, µM (doses to about 38.3 µM), most hits filed as activators. hit rate 0.064% among 350,000; further: nearly all actives have a fitted effect of over 60% in size
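alpha7betagal+/- myoblasts (passage 13, 250/well) treated 48 h at 37C with compounds at 1:260 dilution of DMSO stock. Lysed, then beta-galactosidase activity read as FDG fluorescence (ex 480/em 540) after 30 min, with pre-read for autofluorescence.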
RORg inh – qHTS for inhibitors of ROR gamma transcriptional activity; Potency, µM (doses to about 53.6 µM), usual class: inhibitors; hit rate 5.4% among 310,000; Nuclear receptor ROR-gamma (Mus musculus), P51450; AID 2551, 2010; Drosophila S2 Gal4-RORgamma UAS-luciferase reporter, 20 h; further: nearly all actives have a fitted effect of over 60% in size
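A Gal4/UAS one-hybrid system in insect cells: metallothionein-promoter Gal4–ROR gamma fusion plus Photinus luciferase reporter. Copper sulfate 700 uM final, 20 hr ambient incubation, luminescent detection after 10 min with reagent.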
VP16 counter – VP16 counterscreen qHTS for inhibitors of ROR gamma transcriptional activity | Potency, µM (series often up to 53.6 µM), most hits filed as inhibitors | Drosophila S2 Gal4-VP16 UAS-luciferase, luminescence, 20 h | hit rate 3.5% among 310,000;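 further: Gal4-VP16 expression switched on by copper sulfate through the metallothionein promoter; nearly all actives have a fitted effect of over 50% in size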
Hits are given with their value; . = inactive; ? = inconclusive; / = not tested or not shown; [ ] = another dose, or the depositor's remark. This is one part of a sample in which hits are shown more often than they occur. Unless noted, the call rests on the fitted dose curve; in most records, active means well fitted curve in the direction sought with a large enough effect; inconclusive means small, poorly fitted or top-dose-only effect, or another doubt; inactive means no such curve, though single readings can be large; an effect the other way counts as inactive or inconclusive.

SMILES | Giardia kill | ERG Ets-DNA blk | a7 integrin act | RORg inh | VP16 counter
Cc1cc(C)n(-c2nc(Nc3ccccc3C(F)(F)F)nc(-n3nc(C)cc3C)n2)n1 | ? | . | . | 7.08µM | 7.08µM
COc1ccc(NC(=O)CN2C(=O)CSc3ccc(S(=O)(=O)N(C)C)cc32)cc1Cl | / | . | / | / | /
Cc1ccc(C2CCN(C(=S)NC(C)(C)C)C2)cc1 (centres undefined) | . | . | . | ? | .
Cc1nc(C(=O)O)cc2c1[nH]c1ccccc12 | . | . | . | / | /
COc1cc(Cl)ccc1OCc1cc(C(=O)N(C)CCc2cnn(C)c2)no1 | . | . | . | . | .
O=C(OCn1ncc(Cl)c(Cl)c1=O)c1cccc(C(F)(F)F)c1 | . | . | . | . | .
CC(C)(C)OC(=O)N1CCCC1C(=O)NC1COC2CC(n3cc(F)c(=O)[nH]c3=O)OC12 (centres undefined) | . | / | / | . | .
CCCn1c(-c2cc(OC)c(OC)c(OC)c2)nc2c1c(=O)[nH]c(=O)n2Cc1ccccc1 | . | . | 13µM | ? | .
CCCOc1cccc(-c2cc(C(=O)N/N=C/c3ccccn3)c3ccccc3n2)c1 | . | . | . | 1µM | 1.3µM
Cn1ncn2c(=O)c3c(nc12)-c1ccccc1CC31CCCC1 | . | . | . | . | .
O=C(c1cc2cc([N+](=O)[O-])ccc2oc1=O)N1CCN(c2ncccn2)CC1 | . | . | . | . | .
O=C(NNc1nc(=O)c2cccnc2s1)c1ccccc1O | . | . | . | 0.05µM | .
C/C(=N\Nc1nc2c(s1)CCCC2)c1ccccc1 | . | . | . | 12.6µM | ?
Cn1cc(C(=O)N/N=C/C=C/c2ccccc2)ccc1=O | . | . | . | ? | ?
CC(C)Oc1cccc(C(=O)NC(=S)Nc2ccccc2N2CCOCC2)c1 | . | . | . | 5.6µM | 5.6µM
OC(CNC1CCCc2ccccc21)COc1ccc2ccccc2c1 (centres undefined) | . | . | . | . | .
CCOC(=O)c1ccc2c(c1)nc(SC/C(O)=C(\C#N)c1nc3ccccc3[nH]1)n2CC | . | . | . | 5µM | .
O=C(N/N=C/c1cccs1)c1n[nH]c2c1CCCC2 | . | . | . | 5.01µM | 7.94µM
COCC1CCCCN1Cc1cn[nH]c1-c1ccc2cc(OC)ccc2c1 (centres undefined) | . | . | . | . | .
CCc1cccc(CC)c1NC(=S)NCc1ccc2c(c1)OCO2 | . | . | . | 8.9µM | ?
CCCNC(=O)CN1C(=O)CSc2ccc(S(=O)(=O)N3CCC(C)CC3)cc21 | / | . | / | / | /
S=c1[nH]nc(C23CC4CC(CC(C4)C2)C3)n1Cc1ccco1 | . | . | . | 1.3µM | 11µM
CC1CCCCC12NC(=O)N(CC(=O)OCc1ccccc1F)C2=O (centres undefined) | . | . | . | / | /
COc1cc(OC)cc(C2=Nn3c(nnc3-c3cccc(OC)c3)SC2)c1 | / | / | / | . | .
Cc1cc(C(=O)CN2C(=O)C3CC=CCC3C2=O)c(C)n1-c1ccccc1 (centres undefined) | . | . | . | ? | 12.6µM
SMILES | Giardia kill | ERG Ets-DNA blk | a7 integrin act | RORg inh | VP16 counter
Oc1csc(Cc2nc(-c3ccc(-c4ccccc4)cc3)cs2)n1 | . | . | . | ? | .
COc1ccccc1NS(=O)(=O)c1cccc(C(=O)NN)c1 | . | . | . | . | .
Cc1ccc(C(=O)OCC(=O)c2cc(C)n(CC3CCCO3)c2C)cc1 (centres undefined) | . | . | . | ? | .[10 µM]
COc1ccc(C2C(C#N)=C(SC)NC3=C2C(=O)CC(C)(C)C3)cc1 (centres undefined) | . | . | . | ? | .
CSc1sccc1/C=N/NC(=O)c1ccncc1 | . | . | . | ? | .
CCn1ncc(Br)c1C(=O)Nc1nccs1 | . | / | . | 13µM | ?
CCN(CC)c1ccc(/C=N/NC(=O)c2cccc(S(=O)(=O)Nc3ccccc3OC)c2)c(O)c1 | . | . | . | 2.5µM | 4.5µM
CCOC(=O)c1ccc2c(c1)nc(SCC(=O)c1ccco1)n2CC | . | . | . | . | .
CC(C)(C)c1ccc(C(=O)CC(Sc2ccc(Cl)cc2)C(=O)O)cc1 (centres undefined) | . | . | . | 1.6µM | 6.3µM
COc1ccc2nc(N)sc2c1 | . | . | . | . | .
Cc1ccc2c(Cl)cc(Cl)c(OCC(=O)NC(C)(C)C)c2n1 | . | . | . | 7.1µM | ?
COC(=O)N1C(=O)[C@@](c2ccccc2)(C2CCCC2)N1C(=O)OC | . | . | . | 11µM | .
Cc1cc(C)nc(-n2nc(C)c(Br)c2Nc2ccc(Br)cc2)n1 | . | . | . | ? | 0.891µM
COc1ccc(-n2nc(C(=O)NCC(=O)NCCCN3CC(C)CC(C)C3)c3ccccc3c2=O)cc1OC (centres undefined) | . | . | . | . | .
Cc1cc(C(=O)N/N=C/c2cc(Br)cc(Br)c2OC(=O)c2ccccc2)n[nH]1 | / | / | / | .[10 µM] | .
O=C(COc1ccc(Br)cc1)NCc1cn2ccccc2n1 | . | . | . | . | .
COC(=O)c1ccc(C(=O)OC)c(NC(=O)CSc2cccc[n+]2[O-])c1 | . | . | ? | 5µM | 3.5µM
COc1ccccc1-c1c(C)[nH]n2c(=O)c(Cc3ccccc3)c(C)nc12 | . | . | . | 14µM | 11µM
CNC(=O)c1[nH]cnc1C(=O)N[C@@H](Cc1ccccc1)C(=O)OC(C)(C)C | . | . | . | 7.9µM | ?
COC(=O)[C@@]1(Cc2ccc(F)cc2)[C@@H]2[C@@H](CC(=O)[C@H]2CC(=O)C(=O)N(C)C)CN1C(=O)c1ccccc1 | . | . | . | ? | .
N#CC1=C(S)N=C(N)C(c2nc(-c3ccccc3)cs2)C12CCCC2 (centres undefined) | . | . | . | 10µM | .
O=C(NC(=S)N(CCc1ccccc1)CCc1ccccc1)c1ccco1 | . | . | . | 0.112µM | 0.0447µM
Cc1ccccc1N=C/C=C1\N(C)c2ccccc2C1(C)C | . | ? | . | ? | 13µM
Cc1ccc(C(=O)N/C(N)=N/c2nc3ccccc3o2)cc1 | . | . | . | . | .
CCCn1c(SCC(=O)NC2CCCC2)nnc1-c1ccccn1 | . | . | . | . | .
SMILES | Giardia kill | ERG Ets-DNA blk | a7 integrin act | RORg inh | VP16 counter
CCOC(=O)Cn1c(=NC(=O)c2ccc([N+](=O)[O-])s2)sc2ccccc21 | -95.9 | . | . | . | .
COc1ccc(C(=O)c2oc3ccccc3c2NC(=O)COc2c(C)cc(C)cc2C)cc1 | / | . | / | / | /
FC(F)(F)c1cccc(/C=N/NC(=S)NC2CCCCC2)c1 | . | . | . | 0.56µM | 6.3µM
COC(=O)C/C=C\[C@@H](C)[C@@H](/C=N\OC[C@@H]1O[C@H](c2ccccc2)C=C[C@@H]1Oc1ccc(OC)cc1)NS(=O)(=O)c1ccc(C)cc1 | / | / | / | .[10 µM] | .[10 µM]
CC12CC3CC(C)(C1)CC(C(=O)NNC(=O)c1ccncc1)(C3)C2 | . | . | ? | . | .
Cc1ccc(S(=O)(=O)NNC(=S)Nc2ccc(Cl)cc2)cc1 | . | . | . | . | .
